The list is not random: actives were taken first. Their share in the collection is about 2.3%.
SENP7 inh = inhibitors of human SENP7 protease; recombinant SENP7, Z-RLRGG-aminoluciferin luminescence, 40 min; inhibition, % at 5 µM; 330,000 compounds, 1.5% hits; AID 434973;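 active means inhibition above about 50% at the single test dose, limit read from the data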
SENP8 block-1 = inhibitors of human SENP8 protease | 360,000 compounds, 0.64% hits | inhibition, % at 20 µM | AID 602440 | Q96LD8 | recombinant SENP8, Nedd8 substrate fluorescence; in the data active means inhibition mostly above about 40%, no sharp cut-off; inactive means mostly below about 27%
Target sequence (Q96LD8 whole entry, looked up): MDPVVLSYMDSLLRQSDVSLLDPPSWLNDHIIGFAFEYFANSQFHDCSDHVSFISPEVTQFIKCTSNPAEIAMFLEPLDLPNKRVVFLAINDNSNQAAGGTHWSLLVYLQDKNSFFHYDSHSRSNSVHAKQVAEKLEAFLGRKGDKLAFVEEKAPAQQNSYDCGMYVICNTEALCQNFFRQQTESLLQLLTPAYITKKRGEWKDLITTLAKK
SENP8 block-2 = inhibitors of human SENP8 protease. Q96LD8. purified SENP8, Z-RLRGG-aminoluciferin cleavage, luminescence. 330,000 compounds, 1.2% hits. inhibition, % at 10 µM; in the data active means inhibition above about 50%
SENP6 block = inhibitors of human SENP6 protease; Q9GZR1; Recombinant SENP6 catalytic domain, aminoluciferin luminescence; inhibition, % at 10 µM; 330,000 compounds, 1.8% hits;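 active means inhibition above about 50% at the single tested dose, limit read from the data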
Target sequence (Q9GZR1 628-1112 limits assumed): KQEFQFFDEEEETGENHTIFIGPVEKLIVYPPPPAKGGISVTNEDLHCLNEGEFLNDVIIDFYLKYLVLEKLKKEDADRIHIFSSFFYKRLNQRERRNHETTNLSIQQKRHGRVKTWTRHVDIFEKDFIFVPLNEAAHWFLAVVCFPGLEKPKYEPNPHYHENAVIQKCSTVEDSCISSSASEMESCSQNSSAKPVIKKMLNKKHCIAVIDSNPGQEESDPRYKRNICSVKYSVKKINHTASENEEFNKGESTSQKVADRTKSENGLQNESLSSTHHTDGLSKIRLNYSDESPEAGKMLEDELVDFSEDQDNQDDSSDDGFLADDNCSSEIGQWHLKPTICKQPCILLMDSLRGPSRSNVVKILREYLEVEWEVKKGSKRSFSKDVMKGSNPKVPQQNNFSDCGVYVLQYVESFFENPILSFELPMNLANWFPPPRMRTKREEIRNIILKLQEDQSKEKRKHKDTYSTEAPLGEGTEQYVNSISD
LGR2 inh = blocks bursicon-induced cAMP signaling via Drosophila LGR2 | inhibition, % at 9.99 µM | AID 720647 | HEK293 LGR2, CRE-luciferase, bursicon-stimulated, 4 h | 380,000 compounds, 0.35% hits;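 active means drop in luminescence signal, shown as inhibition above about 50% in the replicate tests, limit read from the data, passing the limit was not always enough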;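 further: agonist challenge used bursicon conditioned medium at about half maximal strength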
HSP90 refold inh = inhibitors of HSP90 luciferase refolding in rabbit reticulocyte lysate; inhibition, % at 5.6 µM; 290,000 compounds, 0.91% hits; luciferase refolding luminescence, 3 h; AID 1789;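 active means inhibition above the screen-wide mean plus 3 SD, computed separately per campaign, cut at about 16% in these data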;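 further: inhibitors lower the luminescence because luciferase stays unfolded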
SENP8 conf = human SENP8 inhibition, confirmed | shares compounds with SENP7 inh | Recombinant SENP8, Z-RLRGG-aminoluciferin luminescence, 60 min | inhibition, % at 12.5 µM | 6,200 compounds, 40% hits;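 active means mean inhibition across replicates above about 50%, limit read from the data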
SENP6 conf = confirmation of human SENP6 protease inhibitors; 6,200 compounds, 58% hits; shares compounds with SENP7 inh; inhibition, % at 12.5 µM; recombinant SENP6, Z-RLRGG-aminoluciferin luminescence
SENP7 confirm = confirmation of human SENP7 protease inhibitors | shares compounds with SENP7 inh | recombinant SENP7, Z-RLRGG-aminoluciferin luminescence, 40 min | inhibition, % at 12.5 µM | 6,200 compounds, 69% hits | AID 488917
Casp3 select = caspase-3 inhibition (SENP selectivity assay) | inhibition, % at 12.5 µM | purified caspase-3, Z-DEVD-aminoluciferin luminescence, 60 min | 6,200 compounds, 60% hits | shares compounds with SENP7 inh;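 active means mean inhibition above about 50%, limit read from the data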
SENP luc ctr = luminescence interference (SENP counter-screen); shares compounds with SENP7 inh; Pre-incubated SENP8/Z-RLRGG-aminoluciferin, luciferase luminescence interference; inhibition, % at 12.5 µM; 6,200 compounds, 39% hits;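 active means mean inhibition above about 50% when retested at one dose, limit read from the data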
Large screens that a line does not name were inactive (follow-up assays come after a bar, where shown).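 How the source made its calls, unless noted: active means mean inhibition above about 50% in the one-dose retest (limit read from the data); inactive means the rest.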

CCCc1[nH]n(-c2nc3ccccc3s2)c(=O)c1C=NCCN1CCOCC1	SENP6 block 51 | SENP8 conf 56 | SENP6 conf inactive | SENP7 confirm 52 | Casp3 select 60 | SENP luc ctr 55
O=c1cc(-c2ccccc2)nc2cc(-c3ccc(F)cc3)[nH]n12	SENP8 block-2 79, SENP6 block 87 (no result: LGR2 inh, HSP90 refold inh) | SENP8 conf inactive | SENP6 conf inactive | SENP7 confirm inactive | Casp3 select inactive | SENP luc ctr inactive
CCOC(=O)c1sc(NC(=O)c2cccnc2)nc1C	none (no result: HSP90 refold inh)
CCCN1C(=O)/C(=C/c2ccc(C)o2)SC1=Nc1ccc(OC)cc1	none
O=C(/C=C/c1ccc2c(c1)OCO2)Nc1ccc(Cl)cn1	SENP7 inh 54.2 | SENP8 conf inactive | SENP6 conf inactive | SENP7 confirm inactive | Casp3 select inactive | SENP luc ctr inactive
Cc1noc(C)c1S(=O)(=O)Nc1ccc2c(c1)CC(=O)N([C@@H](C)CO)C[C@@H](C)[C@H](CN(C)Cc1ccc3c(c1)OCO3)O2	none (no result: SENP7 inh, SENP8 block-1, SENP8 block-2, SENP6 block, HSP90 refold inh)
Oc1ccc(/C=N/NC(=S)N/N=C/c2ccc(O)cc2)cc1	SENP6 block 62 | SENP8 conf 54 | SENP6 conf 52 | SENP7 confirm 76 | Casp3 select 85 | SENP luc ctr 59
COc1cccc(-c2cc3nc(-c4ccccc4)cc(=O)n3[nH]2)c1	SENP7 inh 51, SENP8 block-2 85, SENP6 block 87 | SENP8 conf inactive | SENP6 conf 85 | SENP7 confirm 79 | Casp3 select 84 | SENP luc ctr inactive
CSc1nsc(/C=C/Nc2ccc(C(=O)O)cc2)c1C#N	SENP6 block 58.4 (no result: LGR2 inh) | SENP8 conf inactive | SENP6 conf 68.1 | SENP7 confirm 88.6 | Casp3 select 56.9 | SENP luc ctr inactive
Nc1ccc(C#Cc2ccccc2)cc1	none (no result: LGR2 inh)
C/C=C/c1cnc2c(c1)C(=O)N([C@@H](C)CO)C[C@H](C)[C@H](CN(C)C(=O)Nc1ccc(C(F)(F)F)cc1)O2	none (no result: SENP7 inh, SENP8 block-1, SENP8 block-2, SENP6 block, HSP90 refold inh)
O=C(C1CCN(c2ncnc3c2nc2n3CCCCC2)CC1)N1CCCCC1	none
CO[C@@H]1CN(C)C(=O)c2ccc(NC(=O)C3CC3)cc2OC[C@@H](C)N(CC2CC2)C[C@H]1C	none (no result: SENP7 inh, SENP8 block-1, SENP8 block-2, SENP6 block, HSP90 refold inh)
C[C@@H]1CN([C@H](C)CO)C(=O)c2cc(NC(=O)Cc3cn(C)c4ccccc34)ccc2O[C@@H]1CN(C)Cc1ccc(Oc2ccccc2)cc1	none (no result: SENP7 inh, SENP8 block-1, SENP8 block-2, SENP6 block, HSP90 refold inh)
C[C@@H]1CN([C@@H](C)CO)S(=O)(=O)c2ccc(-c3cccc(F)c3)cc2O[C@H]1CN(C)CC1CC1	none (no result: SENP7 inh, SENP8 block-1, SENP8 block-2, SENP6 block, HSP90 refold inh)
Fc1cccc(-c2cc3nc4c(c(NCc5ccco5)n3n2)CCCC4)c1	SENP8 block-2 69.8, SENP6 block 85.1 | SENP8 conf inactive | SENP6 conf inactive | SENP7 confirm inactive | Casp3 select inactive | SENP luc ctr inactive
Cc1cc(C)n(CC(O)Cn2c3ccccc3c3ccccc32)n1 (stereo not drawn)	none
C[C@@H]1CN([C@@H](C)CO)C(=O)c2cccc(NS(=O)(=O)c3cn(C)cn3)c2O[C@H]1CN(C)Cc1ccc(C(=O)O)cc1	none (no result: SENP7 inh, SENP8 block-1, SENP8 block-2, SENP6 block, HSP90 refold inh)
CN(C)N=Nc1ccc(S(=O)(=O)/N=C(\O)c2ccccc2)cc1	none
COc1ccc2cc(-c3csc(-c4cccnc4)n3)ccc2c1	SENP7 inh 67.1 (no result: LGR2 inh) | SENP8 conf inactive | SENP6 conf inactive | SENP7 confirm inactive | Casp3 select inactive | SENP luc ctr inactive
O=C(CSc1ccc(Cl)cc1)Nc1ccccc1Oc1ccccc1	none
CCc1ccc2oc(-c3cc(N=Cc4cccc(OC)c4O)ccc3O)nc2c1	SENP7 inh 89, SENP8 block-2 92, SENP6 block 86 (no result: SENP8 block-1, LGR2 inh) | SENP8 conf 84 | SENP6 conf 84 | SENP7 confirm 87 | Casp3 select 76 | SENP luc ctr inactive
COc1ccc(CN2CC3(CCN(C(=O)C4CC4)CC3)c3c(n(C)c4cc(OC)ccc34)[C@@H]2CO)cc1	none (no result: SENP7 inh, SENP8 block-1, SENP8 block-2, SENP6 block, HSP90 refold inh)
CC(C)NC(=O)N(C)C[C@H]1Oc2cc(-c3ccncc3)ccc2S(=O)(=O)N([C@@H](C)CO)C[C@@H]1C	none (no result: SENP7 inh, SENP8 block-1, SENP8 block-2, SENP6 block, HSP90 refold inh)
COc1cccc2sc(Nc3nnc(-c4ccc(F)cc4)o3)nc12	SENP6 block 75 | SENP8 conf inactive | SENP6 conf inactive | SENP7 confirm 86 | Casp3 select 66 | SENP luc ctr inactive
O=C(/C=C/c1ccccc1)Nc1cccnc1	SENP7 inh 76, SENP8 block-2 51, SENP6 block 66 | SENP8 conf inactive | SENP6 conf 57 | SENP7 confirm 90 | Casp3 select 84 | SENP luc ctr 72
O=C(CNc1ccc2ccccc2c1)N/N=C/c1ccc([N+](=O)[O-])o1	SENP6 block 54.4 (no result: LGR2 inh) | SENP8 conf inactive | SENP6 conf inactive | SENP7 confirm inactive | Casp3 select inactive | SENP luc ctr inactive
Clc1ccccc1-c1ncc(-c2ccccc2)o1	SENP7 inh 92, SENP8 block-2 88, SENP6 block 91 | SENP8 conf 79 | SENP6 conf 92 | SENP7 confirm 99 | Casp3 select 79 | SENP luc ctr 84
COc1ccc(-c2cn(Cc3ccc(C(=O)c4ccccc4)cc3)nn2)cc1	SENP7 inh 64, SENP8 block-2 77, SENP6 block 79 (no result: SENP8 block-1) | SENP8 conf inactive | SENP6 conf 63 | SENP7 confirm inactive | Casp3 select 64 | SENP luc ctr inactive
COc1ccc(S(=O)(=O)N2CCN(c3ccccn3)CC2)cc1[N+](=O)[O-]	SENP6 block 85 | SENP8 conf inactive | SENP6 conf inactive | SENP7 confirm inactive | Casp3 select inactive | SENP luc ctr inactive
Cc1ccc(C(=O)N/C(=C\c2ccc(-c3cccc([N+](=O)[O-])c3)o2)C(=O)NCCCN2CCOCC2)cc1	none
O=C(COC(=O)c1ccccc1)c1ccc(Br)cc1	SENP8 block-2 83, SENP6 block 86 | SENP8 conf inactive | SENP6 conf 64 | SENP7 confirm 87 | Casp3 select 63 | SENP luc ctr inactive
Cn1c(CNc2ccc(F)cc2)nc2ccccc21	SENP7 inh 78, SENP8 block-2 58, SENP6 block 80 | SENP8 conf 72 | SENP6 conf 72 | SENP7 confirm 92 | Casp3 select 87 | SENP luc ctr 75
Cc1ccc(C)c(C(=O)CSc2nnnn2C(C)C)c1	none (no result: LGR2 inh)

Source: PubChem BioAssay (several laboratories)
